According to the supplement of paper PMC6555819:

Key:
Assay in all cases: PBM binding z-score (relative to random genomic background probes); higher = stronger binding; sequences stand for … in GC…GCGATTGACAGCGTAGAATGAAGG
[1] = tested on: PPARg:RXRa DBDmut IVT, anti-RXR (DBD mutation: RXRa K156A/R161A, NR concentration 270 nM, RXRa partner concentration 90 nM)
Procedure, shortened: (§1)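 Custom Agilent 4×180K protein-binding microarrays carried double-stranded probes. Their 34-nt variable regions held direct-repeat seeds, single-nucleotide variants, half-site ablations and random human genomic background sequences. Arrays were incubated 1 h with ligand-free nuclear receptor dimers in PBS pH 7.4, 2% milk, 0.02% Triton X-100, 1 mM DTT, 0.2 mg/mL BSA and 0.4 mg/ml salmon testes DNA. Antibodies against each partner (one per run) detected binding, and scanned fluorescence was regression-normalized. Binding z-scores use random background probes as reference.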

[2] = tested on: PPARg:RXRa IVT, anti-PPARg (NR concentration 270 nM, RXRa partner concentration 90 nM)
Procedure, shortened: as §1

[3] = tested on: PPARg DBDmut:RXRa IVT, anti-PPARg (DBD mutation: PPARg1 K132A/R137A, NR concentration 270 nM, RXRa partner concentration 90 nM)
Procedure, shortened: as §1

[4] = tested on: PPARg DBDmut IVT, anti-PPARg (DBD mutation: PPARg1 K132A/R137A, NR concentration 270 nM)
Procedure, shortened: as §1

[5] = tested on: PPARg homodimer (NR concentration 180 nM)
Procedure, shortened: as §1

[6] = tested on: PXR:RXRa (NR concentration 270 nM, RXRa partner concentration 90 nM)
Procedure, shortened: as §1

[7] = tested on: PXR homodimer (NR concentration 270 nM)
Procedure, shortened: as §1

[8] = tested on: RARa:RXR (NR concentration 270 nM, RXRa partner concentration 90 nM)
Procedure, shortened: as §1

[9] = tested on: RARa homodimer (NR concentration 270 nM)
Procedure, shortened: as §1

[10] = tested on: RARb:RXRa (NR concentration 270 nM, RXRa partner concentration 90 nM)
Procedure, shortened: as §1

[11] = tested on: RARb homodimer (NR concentration 270 nM)
Procedure, shortened: as §1

[12] = tested on: RARg:RXRa (NR concentration 270 nM, RXRa partner concentration 90 nM)
Procedure, shortened: as §1

[13] = tested on: RARg homodimer (NR concentration 270 nM)
Procedure, shortened: as §1

[14] = tested on: RXRa DBDmut IVT, anti-RXR (DBD mutation: RXRa K156A/R161A, NR concentration 90 nM)
Procedure, shortened: as §1

[15] = tested on: RXRa homodimer (NR concentration 180 nM)
Procedure, shortened: as §1

[16] = tested on: THRa:RXRa (NR concentration 90 nM, RXRa partner concentration 90 nM)
Procedure, shortened: as §1

[17] = tested on: THRa homodimer (NR concentration 90 nM)
Procedure, shortened: as §1

[18] = tested on: VDR homodimer (NR concentration 270 nM)
Procedure, shortened: as §1

Sequence | PBM binding z-score [1] | PBM binding z-score [2] | PBM binding z-score [3] | PBM binding z-score [4] | PBM binding z-score [5] | PBM binding z-score [6] | PBM binding z-score [7] | PBM binding z-score [8] | PBM binding z-score [9] | PBM binding z-score [10] | PBM binding z-score [11] | PBM binding z-score [12] | PBM binding z-score [13] | PBM binding z-score [14] | PBM binding z-score [15] | PBM binding z-score [16] | PBM binding z-score [17] | PBM binding z-score [18]
GCACATAGGTAATACAAGGTGAAAGTCCGATTGT | 0.57 | 1.1 | 0.738 | 0.527 | 0.516 | 0.612 | -0.214 | 1.59 | 0.568 | 0.552 | 0.838 | 0.572 | 0.547 | 0.115 | 0.869 | 4.19 | 1.02 | -0.0736
GCGACTGGGGCAAAGCACGTTACCATAAGGTTGG | 4.44 | 3.18 | 0.131 | -0.127 | 0.0548 | -0.54 | -0.386 | -0.0632 | -0.156 | 0.573 | 0.0132 | 0.0263 | 0.422 | -0.0988 | 0.0282 | -0.139 | -0.582 | -0.524
CGTCCAAGATCAGCAGGTCAGTGAAAGCGACGTG | 0.000191 | -0.104 | -0.863 | -0.238 | 0.712 | 0.136 | -0.221 | 0.583 | -0.407 | 1.97 | 2.09 | 1.01 | 1.51 | 0.253 | 0.844 | 1.11 | 0.018 | 0.137
GCTTACGGGTCAAAGGGTATAGCATGAATAGAAT | 4.35 | 5.08 | 1.19 | 2.3 | 2.55 | 4.16 | 0.626 | 5.66 | 0.592 | 4.09 | 2.63 | 5.24 | 4.04 | 2.41 | 7.03 | 2.8 | -0.191 | 1.45
CAAACTAGGTCAAGAAAGGTCAAAGTCGAATGAC | 8.14 | 8.39 | 1.43 | 1.46 | 4.85 | 6.73 | 3.25 | 7.01 | 3.23 | 5.44 | 5.71 | 7.33 | 7.9 | 1.95 | 7.67 | 4.9 | 1.79 | 3.03
TAGCCTAGGTCATTGGGCCAGTATTGTACGCATC | 2.88 | 3.82 | 0.545 | -0.273 | 1.88 | 1.57 | -0.247 | 2.41 | -0.7 | 3.58 | 2.89 | 3.78 | 4.05 | 1.46 | 2.62 | 2.88 | 0.793 | 1.03
CTAACTAGGTCAAAGGTCAAAGTCGAGCCAACCA | 9.01 | 9.15 | 2.95 | 1.6 | 4.42 | 7.03 | 1.84 | 8.76 | 2.8 | 5.8 | 4.93 | 8.93 | 7.64 | 2.72 | 10.3 | 4.84 | 1.59 | 3.19
CGTCAAAGTTCAAGATAACGTAACAGAAAGCAGC | 0.612 | 1.57 | 1.5 | 1.52 | 3.29 | 4.2 | 3.04 | 3.35 | 2.34 | 4.9 | 3.44 | 5.28 | 6.09 | 4.52 | 4.34 | 1.72 | -0.18 | 3.57
ACTATTAGTTGAGACGAGGCCAACCGATAGGTTG | -0.553 | 0.338 | -0.0845 | 1.03 | 0.634 | 0.673 | 0.177 | 0.671 | 0.555 | 0.81 | 0.728 | 0.273 | 0.272 | 0.0149 | 0.182 | 2.57 | 0.433 | 0.394
GCTGCTAGGTCAACTGATTGTCAGCTAAAGCTCG | 4.92 | 4.51 | -0.116 | -0.522 | 0.898 | 1.19 | -0.593 | 2.27 | -0.584 | 4.25 | 3.35 | 4.28 | 4.95 | 1.3 | 2.55 | 2.89 | 0.691 | 0.00113
ATACCAAGGTGCTCGTGAGGTCGTTGATACTAAC | -0.245 | 0.0535 | 0.246 | 0.215 | 0.541 | 2.27 | 0.582 | 1.85 | -0.377 | 0.57 | 1.4 | 0.626 | 0.196 | 0.552 | 0.882 | 3.31 | 2.12 | 2.55
GCTTACGGGTCATAGGTTATAGCATGAATAGAAT | 3.9 | 5.19 | 2.06 | 1.56 | 2.24 | 3.94 | 0.0944 | 5.79 | 0.0988 | 3.51 | 2.49 | 4.99 | 3.83 | 2.34 | 6.22 | 2.9 | 0.18 | 0.952
TCTTGTAGATAAATAGAGGTTAAGAAAGTGCGCT | 2.53 | 0.875 | 1.18 | 0.956 | 0.0767 | 2.77 | 0.529 | 1.8 | 1.33 | 0.915 | 1.11 | 0.845 | 0.418 | 1.3 | 1.46 | 1.54 | -0.012 | 0.923
CCTACTGGTCCAAAGGTCATTGATTCCAATGCTC | 1.53 | 4.41 | 0.302 | 0.567 | 3.79 | 5.35 | 2.05 | 5.46 | 1.48 | 4.42 | 4.86 | 5.09 | 4.49 | 2.23 | 5.45 | 3.31 | 1.49 | 2.58
